Laboratory results from PubChem BioAssay AID1259421 (Broad Institute, 2018).
Several values for one entry are separate records, joined by “and”; a condition that tells them apart may be missing. Equal entries are not always repeated. The whole screen tested about 6,400 compounds, of which about 610 (9.5%) were called active. No stated cut-off is given here; in the data, active means activity change below about -70%; inconclusive means no clear call, values can overlap the other calls; inactive means above that. Only a selection was taken, and actives are over-represented in it overall. Some compounds were tested as several samples or in several runs, with calls that do not always agree.

assay: T. gondii ME49Luc in HeLa cells, luciferase assay, 72 h, no IFN-y (AID 1259421); conditions: stronger effect = lower value, concentration not given here

Row | Structure (SMILES) | activity change, negative = inhibition
1 | Cc1cc(S(=O)(=O)O)c2c(C)ccc(C(C)C)cc1-2 | 0.707% (inactive)
2 | C=CCn1c(=O)n([C@@H]2O[C@H](CO)[C@@H](O)[C@H]2O)c2nc(N)[nH]c(=O)c21 | -1.47% (inactive)
3 | C#C[C@]1(O)CC[C@H]2[C@@H]3CCc4cc(O)ccc4[C@H]3CC[C@@]21C | -81.1% (active)
4 | Cn1cnc([N+](=O)[O-])c1Sc1ncnc2nc[nH]c12 | -68.2% (inactive) and -74.1% (active)
5 | N#C/C(=C(\N)Sc1ccc(N)cc1)c1ccccc1C(F)(F)F | 9.63% (inactive)
6 | CC[C@@H](C(=O)O)C1CC[C@H](C)C([C@@H](C)[C@H](O)[C@H](C)C(=O)[C@H](CC)C2O[C@]3(C=C[C@@H](O)[C@]4(CC[C@@](C)(C5CC[C@](O)(CC)[C@H](C)O5)O4)O3)[C@H](C)C[C@@H]2C)O1 (stereo not given in full) | -72.7% (active) and -80.8% (active)
7 | O=C(NN1C(=O)[C@@H]2[C@@H]3C=C[C@@H]([C@H]4C[C@@H]34)[C@@H]2C1=O)c1ccc(C(F)(F)F)cc1 | 3.93% (inactive)
8 | Cn1c(=O)cc(N2CCCC(N)C2)n(Cc2cc(F)ccc2C#N)c1=O (stereo not given) | 0.449% (inactive)
9 | CC(C)N1CCN(c2ccc(C(=O)c3c(-c4ccc(O)cc4)sc4cc(O)ccc34)cc2)CC1 | -3.21% (inactive) and -13.9% (inactive)
10 | CC[C@@]1(O)C(=O)OCc2c1cc1n(c2=O)Cc2cc3c(CN(C)C)c(O)ccc3nc2-1 | -89.6% (active)
11 | COc1cc2ncnc(Nc3ccc(Oc4ccccc4)cc3)c2cc1OC | 2.86% (inactive)
12 | O=C(O)CC/C=C/CC1COC(c2ccccc2Cl)OC1c1ccccc1O (stereo not given) | 11.4% (inactive)
13 | Cc1cc(N2CCOCC2)ccc1Nc1nc(NC2CCCCC2)c2[nH]cnc2n1 | -50.9% (inactive)
14 | CCCCC(=O)O[C@]1(C(=O)CO)CCC2C3CCC4=CC(=O)CC[C@]4(C)C3[C@@H](O)C[C@@]21C (stereo not given in full) | 0.149% (inactive) and 0.816% (inactive)
15 | OCCN1CCN(CCCN2c3ccccc3Sc3ccc(C(F)(F)F)cc32)CC1 | -60% (inactive) and -63.7% (inactive)
16 | CC(NC(=O)Cc1cc(F)cc(F)c1)C(=O)NC(C(=O)OC(C)(C)C)c1ccccc1 (stereo not given) | 5.05% (inactive)
17 | O=C1NCc2c1c1c3ccccc3[nH]c1c1[nH]c3ccccc3c21 | 2.85% (inactive)
18 | CC(=O)O[C@@H]1CC[C@@]2(C)C(CC[C@]3(C)C2C(=O)C=C2[C@@H]4[C@@H](C)[C@H](C)CC[C@]4(C)CC[C@]23C)[C@@]1(C)C(=O)O (stereo not given in full) | -14.9% (inactive)
19 | C#C[C@]1(O)CCC2C3CCC4=C(CCC(=O)C4)C3CC[C@@]21C (stereo not given in full) | -83.2% (active)
20 | O=c1cc(-c2ccc(O)cc2)oc2ccc(O)cc12 | -46.2% (inactive)
21 | OCC1OC2OC3C(CO)OC(OC4C(CO)OC(OC5C(CO)OC(OC6C(CO)OC(OC7C(CO)OC(OC8C(CO)OC(OC1C(O)C2O)C(O)C8O)C(O)C7O)C(O)C6O)C(O)C5O)C(O)C4O)C(O)C3O (stereo not given) | 1.48% (inactive)
22 | NC(N)=Nc1nc(CSCC/C(N)=N\S(N)(=O)=O)cs1 | 15.8% (inactive) and 7.35% (inactive)
23 | Clc1ccc(CCC(Cn2ccnc2)Sc2c(Cl)cccc2Cl)cc1 (stereo not given) | -83.9% (active) and -87.7% (active)

Row | Structure (SMILES) | activity change, negative = inhibition
24 | CO/N=C(\N)c1ccc(-c2ccc(-c3ccc(/C(N)=N/OC)cc3)o2)cc1 | 86.4% (inactive)
25 | CC1(C)O[C@@H]2CC3C4C[C@H](F)C5=CC(=O)C=C[C@]5(C)[C@@]4(F)[C@@H](O)C[C@]3(C)[C@]2(C(=O)CO)O1 (stereo not given in full) | -11.6% (inactive)
26 | CC1(C)CC[C@]2(C(=O)O)CC[C@]3(C)C(=CC[C@@H]4[C@@]5(C)CC[C@H](O)C(C)(C)[C@@H]5CC[C@]43C)[C@@H]2C1 | -38.2% (inactive) and 16.6% (inactive)
27 | C#C[C@]1(O)CC[C@H]2[C@@H]3CCC4=CC(=O)CC[C@@H]4C3CC[C@@]21CC (stereo not given in full) | -83.6% (active)
28 | CCC(C)C(=O)O[C@H]1C[C@H](O)C=C2C=C[C@H](C)[C@H](CC[C@@H](O)C[C@@H](O)CC(=O)O)C21 (stereo not given in full) | 4.96% (inactive)
29 | CC(=O)c1ccc2c(c1)[C@H](NC(=O)c1ccc(F)c(Cl)c1)[C@H](O)C(C)(C)O2 | -1.26% (inactive)
30 | O=C(NC1CCN(CCc2c[nH]c3ccccc23)CC1)c1ccccc1 | 10.9% (inactive)
31 | O=c1[nH]c(=O)n([C@H]2CCCO2)cc1F | -87.1% (active) and -73.6% (active)
32 | CC(=O)NC(Cc1ccccc1)C(=O)O (stereo not given) | 20.2% (inactive)
33 | COc1cccc(-c2ccc([C@@H](Oc3cc(-c4ccc(C[C@H](N)C(=O)O)cc4)nc(N)n3)C(F)(F)F)cc2)c1 | 21.9% (inactive)
34 | COc1ccc(-c2cc(=O)c3c(O)cc(O[C@@H]4O[C@@H](CO[C@@H]5O[C@H](C)[C@@H](O)[C@H](O)[C@H]5O)[C@H](O)[C@@H](O)[C@H]4O)cc3o2)cc1O | 6.66% (inactive)
35 | C#C[C@]1(OC(C)=O)CCC2C3CCC4=C/C(=N/O)CCC4C3CC[C@@]21CC (stereo not given in full) | -84.7% (active)
36 | CC1(CN)Cc2ccccc2C1 | 26% (inactive)
37 | CCCCCCCC/C=C/C(=O)O | 1.14% (inactive)
38 | CCOc1ccccc1O[C@H](c1ccccc1)[C@H]1CNCCO1 (racemic) | 8.34% (inactive)
39 | CC(=O)[C@@]1(O)CCC2C3CCC4=CC(=O)CC[C@]4(C)C3CC[C@@]21C (stereo not given in full) | 6.92% (inactive) and 3.13% (inactive)
40 | CN(C)CC(=O)Nc1ccc2[nH]c(=O)c3ccccc3c2c1 | -4.97% (inactive)
41 | C[C@H](CCC(=O)O)[C@@H]1CC[C@H]2[C@@H]3CC[C@@H]4C[C@H](O)CC[C@]4(C)[C@H]3CC[C@@]21C | 11.8% (inactive)
42 | OC[C@H]1O[C@H](O[C@H]2O[C@H](CO)[C@@H](O)[C@H](O)[C@H]2O)[C@H](O)[C@@H](O)[C@@H]1O | 7.53% (inactive)
43 | O=C(NCC(=O)N1CC[C@H](NC2CCC(O)(c3ccc(-c4ncccn4)cn3)CC2)C1)c1cccc(C(F)(F)F)c1 (stereo not given in full) | 13.2% (inactive)
44 | O=C(O)C1/C(=C\CO)OC2CC(=O)N21 (stereo not given) | 6.21% (inactive)
45 | Cn1cc(C2=C(c3ccc(Cl)cc3Cl)C(=O)NC2=O)c2ccccc21 | -12.4% (inactive) and -8.86% (inactive)
